# HIF act: HIF pathway transcriptional activators, primary screen, cell-based, U2OS HRE-luciferase, luminescence; U2OS HRE-luciferase reporter; normalized: DMSO 0%, desferrioxamine 100%; activation, % at 7.5 µM (by protocol); 0.32% of 300,000 active;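 active = mean activation of at least 10% of the iron chelator positive control signal, with at least half of replicates also reaching 10%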
# GalR3 antagonist: GalR3 antagonists in HEK293 cells, primary screen, cell-based, fluorescence readout; 0.44% of 360,000 active; inhibition, % at 3 µM; HEK293 GalR3-CNG cAMP membrane potential fluorescence; galR3 body fused to GalR1 C-terminus;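 active = inhibition above the screen-wide average plus 3 SD, cut at about 13% in these data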;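 note: forskolin and galanin both at EC90 stimulate the cells; cAMP rise reported by CNG channel membrane potential dye signal; 0% = forskolin plus galanin with DMSO and 100% = forskolin alone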
# Target sequence (O60755 1-299 limits assumed): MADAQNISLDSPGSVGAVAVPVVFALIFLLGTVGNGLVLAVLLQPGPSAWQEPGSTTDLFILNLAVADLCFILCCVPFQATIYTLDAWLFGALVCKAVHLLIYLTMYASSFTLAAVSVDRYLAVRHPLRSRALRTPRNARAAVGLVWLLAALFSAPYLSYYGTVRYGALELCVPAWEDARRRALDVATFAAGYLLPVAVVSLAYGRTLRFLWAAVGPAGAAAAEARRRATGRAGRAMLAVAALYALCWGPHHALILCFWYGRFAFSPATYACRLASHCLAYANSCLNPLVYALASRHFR
# GAA850 FXN act: FXN promoter activators, primary screen, cell-based, luciferase luminescence, HEK293 lucGAA850. HEK293 lucGAA850 FXN promoter luciferase reporter, 24 h; percent of 10 µM SAHA response. activation, % at 6 µM. 0.56% of 360,000 active;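 active = activation above the average of all compounds screened plus 3 SD, cutoff fixed separately per campaign, cut at about 7.5% in these data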;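 note: 0% = DMSO wells and 100% = 10 µM SAHA wells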
# Hsp70 activator: Hsp70 transcriptional activators, primary screen, cell-based, HeLa, Hsp70 promoter luciferase, luminescence, 10 µM | HeLa Hsp70 promoter luciferase reporter; scaled: vehicle 0, proteasome-inhibitor control 100% | activation, % at 10 µM | 0.04% of 200,000 active;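 active = activation above the mean across all tested compounds plus 3 SD, cutoff set per campaign, cut at about 5.5% in these data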;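 note: 100% = MG132 at 30 µM as the positive control and 0% = DMSO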
# SMARCA2 activ: SMARCA2 (BRM) function activators, primary screen, cell-based, luminescence, high throughput; MG213 cells, MMTV-luciferase reporter, dexamethasone, overnight; activation, % at 9.1 µM; 1% of 370,000 active; in the data active = activation above about 7.8%;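 note: 0% = vehicle wells and 100% = reference activator wells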
# GAA30 FXN cntr: GAA30 FXN promoter activators, confirmation, counter-screen for GAA850 frataxin promoter activator project, cell-based, luminescence, HEK293, lucGAA30, triplicate. shares compounds with GAA850 FXN act. HEK293 lucGAA30 FXN promoter luciferase, 24 h; DMSO = 0%, 5 µM ipriflavone = 100%. activation, % at 6 µM. 66% of 1,900 active;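 active = mean activation above the mean of solvent-only control wells plus 3 SD, cut at about 22% in these data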;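 note: counterscreen of GAA850 promoter hits where activity marks nonselective or luminescence artifacts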
# GAA850 confirm: FXN GAA850 promoter activators in reporter cells, confirmation, cell-based, luminescence, HEK293 lucGAA850, triplicate; shares compounds with GAA850 FXN act; HEK293 lucGAA850 FXN promoter luciferase reporter, 24 h; 100% = activation by SAHA; activation, % at 6 µM; 86% of 1,900 active;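 active = mean activation above a set limit taken from the primary screen, cut at about 8% in these data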;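 note: 0% = DMSO wells and 100% = 10 µM SAHA wells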
# Starred values were filed as active, the others as inactive; / = not tested or not shown. In the library only some 2.2% were active in any assay of this set; here they are far more common.
SMILES,HIF act,GalR3 antagonist,GAA850 FXN act,Hsp70 activator,SMARCA2 activ,GAA30 FXN cntr,GAA850 confirm
COC(=O)[C@]12C[C@H](CC(=O)NCC3CCCCC3)C(=O)N(Cc3cccc4ccccc34)C1=C[C@H](C1CCCC1)O[C@@H]2C,/,/,/,/,4,/,/
CC(C)c1cc(C(=O)Nc2cc(Br)ccc2O)no1,2,-7,9.9*,0,-1,97*,33*
Cc1cccc(C)c1NC(=O)c1nc(S(=O)(=O)Cc2ccccc2)ncc1Cl,-3,0,8.2*,/,-8,-36,20*
Cc1[nH]c2ccccc2c1SCC(=O)N1CCCc2ccccc21,0,/,20*,0,1,18,10*
CN1CCCN(C(=O)C2CCCN(C(=O)c3ccc4c(c3)NC(=O)CS4)C2)CC1 (stereo not given),/,/,/,/,2,/,/
Cn1cc(CC(=O)NCc2ccc(F)cc2)c2ccccc21,1,-10,-1,/,7,/,/
CC[C@@]12C(=O)N(c3ccc(C)cc3)C(=O)N1[C@H](c1cccc(C)c1)[C@@H]1C(=O)N(Cc3ccccc3)C(=O)[C@@H]12,1,-6,8.4*,/,3,23*,12*
CC(C)(C)N1C(=O)[C@H]2[C@@H](c3ccc(Br)cc3)N3C(=O)N(c4cccc(F)c4)C(=O)[C@@]3(C)[C@H]2C1=O,0,-6,8.8*,/,0,34*,18*
CCCNC(=O)c1cc(-c2ccco2)on1,16*,-4,22*,0,0,128*,57*
O=C(CSc1nc(-c2ccc(F)cc2)cs1)N1CCOCC1,1,0,8.1*,0,0,74*,27*
CCOC(=O)COc1ccc(S(=O)(=O)NCc2ccco2)cc1,0,-2,1,0,-3,/,/
Cn1c(CCN2CCCCC2)nc2cc([N+](=O)[O-])ccc21,0,-10,7.7*,0,3,18,17*
Cc1ccc(Cn2cc(CN3[C@H](C)COc4cc(Br)ccc4S3(=O)=O)nn2)cc1,/,/,/,/,2,/,/
O=C(NCc1cccs1)C1CCC(CNS(=O)(=O)c2cccc3cccnc23)CC1 (stereo not given),/,/,/,/,-7,/,/
COc1cccc(C=NNc2nnc(NN=Cc3cccc(OC)c3OC)c3ccccc23)c1OC,/,3,-3,/,-3,/,/
Cc1c(CN(C)C)c2c(n1C)C(=O)c1ccc(Br)cc1-2,0,-14,11*,0,7,20,18*
CC[C@@]12C(=O)N(c3cccc(Br)c3)C(=O)N1[C@H](c1ccc(Br)cc1)[C@@H]1C(=O)N(C(C)(C)C)C(=O)[C@@H]12,1,-4,11*,/,-1,45*,17*
O=C(OCC(=O)N1CCc2ccccc21)[C@@H]1CCCN1S(=O)(=O)c1ccccc1F,/,-6,3,/,5,/,/
CN(Cc1ccccc1)C(=O)c1cccc(NC(=O)Cc2cccc(NC(=O)C3CCN(C(=O)CCc4ccccc4)CC3)c2)c1,/,-6,/,/,-3,/,/
C=CCN1[C@@H](C)COc2cccc(N3CCSCC3)c2S1(=O)=O,/,/,/,/,6,/,/
COc1cc2ccccc2cc1C(=O)Nc1ccccc1N1CCCC1,-1,5,-1,/,-2,/,/
COc1cc(C(=O)NCCCN(C)C)ccc1OCC(=O)Nc1cccc(C(F)(F)F)c1,0,-1,4,0,-2,/,/
CCCCNc1c(-c2ccc(SC(C)CC)cc2)nc2ccccn12 (stereo not given),3,-8,7,/,1,/,/
COc1cc(/C=N/NC(=O)Cn2nnc3ccccc32)ccc1O,0,-5,1,0,-3,/,/
C[C@@H](CO)N(Cc1cn(Cc2ccccc2)nn1)S(=O)(=O)c1ccccc1Br,/,/,/,/,-5,/,/
SMILES,HIF act,GalR3 antagonist,GAA850 FXN act,Hsp70 activator,SMARCA2 activ,GAA30 FXN cntr,GAA850 confirm
CC1(Cc2ccccc2OC(F)(F)F)C(=O)Nc2ccc(-c3ccsc3)cc21 (stereo not given),/,-4,9.6*,/,-4,-2,3
O=C(N/N=C/c1ccccn1)c1cc(C2CC2)[nH]n1,4,-3,7.6*,0,3,106*,38*
O=C(CCC(=O)N1CCSc2ccccc21)NC1CCCCC1,0,6,8.0*,/,-1,14,5
COc1ccc(C2C(C(=O)Nc3cc(Cl)ccc3F)CCC(=O)N2c2ccc(OC)cc2)cc1 (stereo not given),/,/,/,/,2,/,/
COc1ccc(Cn2nnc3c(=O)[nH]c(C(=O)NCCc4ccc(F)cc4)nc32)cc1OC,/,-1,20*,0,-1,9,9.0*
COC(=O)C1=C(C)N(Cc2cccc(C(F)(F)F)c2)C(=NCc2cc(OC)c(OC)c(OC)c2)NC1c1cccc(C(F)(F)F)c1 (stereo not given),/,-5,/,/,-2,/,/
CCc1ccc(OCC(=O)NCc2ccco2)c(Br)c1,2,-8,8.6*,0,6,76*,24*
CCCCCCCCNC(=O)C1CSCCS(=O)(=O)N1Cc1ccc(OC)cc1 (stereo not given),/,/,/,/,-1,/,/
CN(C)S(=O)(=O)c1cc(NC(=O)CSc2nn(-c3ccc(Cl)cc3)c(=S)s2)ccc1Cl,0,0,11*,0,-1,14,9.1*
COc1cc(OC)cc(C(=O)Oc2ccc(/C=N/Nc3nc4ccccc4s3)cc2OC)c1,3,-8,8.0*,0,-4,116*,36*
CCNC(=S)N1CCn2c(nc3ccccc32)C1,0,-4,3,0,-1,/,/
COc1ccccc1/C=N/Nc1nncc2ccccc12,5,0,8.2*,0,6,104*,36*
CCN(C[C@H]1N[C@@](CC)(C(=O)OC)[C@H]2C(=O)N(Cc3ccccc3)C(=O)[C@@H]12)C(=O)COc1ccccc1,/,-1,8.0*,/,-4,28*,14*
Cc1ccccc1N=Nc1c(N)[nH]n(-c2ccccc2)c1=O,/,/,/,/,-1,/,/
O=C(NCC1CCCO1)c1cc(-c2ccccc2)on1 (stereo not given),15*,1,24*,3,1,157*,91*

# From PubChem BioAssay
